TRPV1 agonist = HTS Assay for Compounds that Act as Agonists of the Vanilloid Receptor 1; 320,000 compounds, 0.19% hits; TRPV1-expressing cells, Fluo-8 calcium influx, agonist mode; Transient receptor potential cation channel subfamily V member 1 (Homo sapiens), Q8NER1; AID 540275, 2011; activation, % at 8.33 µM; in the data active = activation above about 80%; inconclusive = between about 30% and that limit; also: 0% is about no effect
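Fluo-8 calcium influx in TRPV1-expressing cells, kinetic read (ex 480/em 520 nm). Compound added and read 3 min for agonist activity, followed by capsaicin at EC20 final and 2 min further read for enhancement.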
p53 reactivator = qHTS assay for re-activators of p53 using a Luc reporter; AID 504706, 2011; H1299 p53-A138V BP100-luciferase reporter, luminescence, 24 h; Potency, µM (titrated, usually from 92.2 µM), inactives show at the top dose activity change, positive = activation, most hits filed as activators; 320,000 compounds, 0.063% hits; active = well fitted activation curve with a large enough effect; inconclusive = small, poorly fitted or top-dose-only effect; inactive = no such curve, though single readings can be large or run the other way; also: potency is read from the fitted curve at half-maximal effect; % of control where 0% means no effect; nearly all actives have a fitted effect of over 45% in size
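H1299 (p53-null), stable ts p53-A138V + BP100-Luc; 1000 cells/well, Opti-MEM/10% FBS; cpd 4 pt, 1:5; 24 h, 37 deg C, 5% CO2; detection reagent 10 min RT; luminescence.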
TRPV1 potentiator = HTS Assay for Compounds that Act as Potentiators of the Vanilloid Receptor 1 | TRPV1-expressing cells, Fluo-8 calcium influx, capsaicin EC20 potentiation | 320,000 compounds, 0.02% hits | Transient receptor potential cation channel subfamily V member 1 (Homo sapiens), Q8NER1 | potentiation, % at 8.33 µM; in the data active = potentiation above about 80%; inconclusive = between about 30% and that limit; also: 0% is about no effect
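TRPV1-expressing cells were cultured overnight at 35.5C and loaded with Fluo-8 calcium dye for 40 to 90 min at room temperature. After a 10 s baseline, compound was added and calcium influx was read kinetically for 3 min (ex 480/em 520 nm).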
ClpP mod = qHTS Assay for Activators of ClpP. ATP-dependent Clp protease proteolytic subunit (Bacillus subtilis (strain 168)), P80244. purified B. subtilis ClpP, FRET peptide cleavage, 20 min. Potency, µM (doses to about 57.5 µM), without a hit: top-dose activity change, negative = active. 340,000 compounds, 1.9% hits. AID 651965, 2013; active = well fitted falling curve with a large enough effect; inconclusive = small, poorly fitted or top-dose-only effect; inactive = no such curve, though single readings can be large or run the other way; also: potency is read from the fitted curve at half-maximal effect; the source files actives as falling curves though it sought activators and does not explain the sign; nearly all actives have a fitted effect of over 65% in size
Target sequence (P80244 whole entry, looked up): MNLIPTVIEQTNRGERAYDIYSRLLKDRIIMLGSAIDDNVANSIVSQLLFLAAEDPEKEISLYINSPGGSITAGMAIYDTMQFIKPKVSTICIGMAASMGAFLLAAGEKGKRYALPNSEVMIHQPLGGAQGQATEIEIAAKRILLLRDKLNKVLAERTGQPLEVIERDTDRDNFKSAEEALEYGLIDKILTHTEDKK
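ClpP 10 microg/mL final, pH 8 Tris/KCl buffer with BSA, glycerol, Tween-20; compound pinned in; FRET-FV substrate; RT 20 min; Ex320/Em430; ΔFRET vs ADEP 5.8 microM, DMSO, no enzyme.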
hERG WT inh = qHTS for Inhibitors of KCHN2 3.1: Wildtype qHTS. 340,000 compounds, 0.37% hits. activity change, % at 1.84 µM. Voltage-gated inwardly rectifying potassium channel KCNH2 (Homo sapiens), Q12809. U2OS, BacMam KCNH2, thallium flux FluxOr; stronger effect = lower value. AID 720551, 2013;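 active = maximum activity change below -70%; inconclusive = maximum activity change between -70% and -50%; inactive = maximum activity change above -50%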; also: % is scaled to controls: 0 for no effect and ±100 for the full control effect
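U2OS cells were transduced with wild-type KCNH2 virus (2.03 x 10^8 / mL) for 4 h at room temperature, then cultured overnight at 37 C. Thallium flux was read with FluxOr dye. Rate constants were normalized to DMSO controls.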
KCNH2 3.1 block = qHTS for Inhibitors of KCHN2 3.1: Mutant qHTS; U2OS KCNH2 3.1, thallium flux FluxOr; stronger effect = lower value; activity change, % (tested at about 1.8 µM); 340,000 compounds, 0.95% hits; AID 720553, 2013;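 active = maximum activity change below -70%; inconclusive = maximum activity change from -70% to -50%; inactive = maximum activity change above -50%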;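 also: thallium influx rate constant from kinetic fluorescence after stimulation buffer; % is scaled to controls: 0 for no effect and ±100 for the full control effect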
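Steps: virus added to U2OS suspension (4 h, RT, dark); medium with 10% FBS added, cells plated, 37 C overnight; FluxOr/Red40 loading buffer 45 min RT; stimulation buffer, 2 min kinetic read; rate constant normalized.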
An asterisk follows results filed as active; ! = not confirmed by another sample. Sampled rows, rich in hits. Any-hit rate of the full collection: about 2.6%.

For Fc1ccc2c(c1)Sc1ccc(Cl)cc1CC2N1CCN(CCC2OCCO2)CC1 (configuration not stated) the results were hERG WT inh -3 and KCNH2 3.1 block -95*.
Cc1cc(C)n(-c2nc3ccccc3n3cnnc23)n1 was read as TRPV1 agonist -2, p53 reactivator -10%, TRPV1 potentiator 1, ClpP mod -3%, hERG WT inh 3 and KCNH2 3.1 block -103*.
Screening CCN(CC(=O)Nc1ccc(NC(C)=O)cc1)C(=O)CSCC(=O)Nc1ccc(C)cc1 returned TRPV1 agonist 0, p53 reactivator 4%, TRPV1 potentiator 1, ClpP mod 1%, hERG WT inh 4 and KCNH2 3.1 block -4.
COc1ccc(CCNC(=O)Cn2cc(C(=O)c3ccc(Cl)cc3)c(=O)c3ccc(C)nc32)cc1OC was read as ClpP mod 1%.
CN(C)S(=O)(=O)N1CCC(Oc2cccc(C(=O)NCCC3=CCCCC3)c2)CC1 was read as TRPV1 agonist 30, p53 reactivator 7%, TRPV1 potentiator -9, ClpP mod 25µM*, hERG WT inh 24 and KCNH2 3.1 block 1.
`CCN(C(=O)COC(=O)CCCN1C(=O)c2cccc3cccc(c23)C1=O)C1CCS(=O)(=O)C1` (configuration not stated) gave TRPV1 agonist 0, p53 reactivator -5%, TRPV1 potentiator 4, ClpP mod 28µM*, hERG WT inh -6 and KCNH2 3.1 block 6.
CCOC(=O)/C=C/c1ccc2c(c1)S(=O)(=O)N(C1CCCC1)[C@H]2CC(=O)OCC was read as ClpP mod -13%.
C=CCN1C(=O)/C(=C\C=C2\N(C)c3ccccc3C2(C)C)SC1=S was read as TRPV1 agonist 11, p53 reactivator 9%, TRPV1 potentiator 13, hERG WT inh inactive and KCNH2 3.1 block -40.
Screening Cc1ccc(C(c2sc3nc(-c4ccco4)nn3c2O)N2CCCC2)cc1 (configuration not stated) returned ClpP mod -3%.
`CCOC(=O)c1ccc2nc(C)cc(Nc3ccc(OC(C)C)cc3)c2c1` gave ClpP mod 1%.
Screening FC(F)(F)c1cc(-c2ccc3c(c2)OCO3)nc(NCc2ccco2)n1 returned TRPV1 agonist 20, p53 reactivator 22%, TRPV1 potentiator -3, ClpP mod 25µM*, hERG WT inh 7 and KCNH2 3.1 block -8.
Screening COc1ccc2[nH]c3c(NCc4ccco4)ncnc3c2c1 returned TRPV1 agonist -6, p53 reactivator inconclusive, TRPV1 potentiator 20, ClpP mod 16µM*!, hERG WT inh 0 and KCNH2 3.1 block 3.
Screening C=CCn1cccc(C(=O)Nc2ccc(OC)cc2)c1=O returned TRPV1 agonist inconclusive, p53 reactivator 11%, TRPV1 potentiator -17, hERG WT inh 7 and KCNH2 3.1 block 18.
OC(CNC1CCCC1)COc1ccc(-c2ccccc2)cc1 (configuration not stated) was read as TRPV1 agonist -3, p53 reactivator -1%, TRPV1 potentiator -7, ClpP mod -1%, hERG WT inh -6 and KCNH2 3.1 block -71*.
`CSc1cccc(NC(=O)/C=C/c2ccccc2)c1` gave TRPV1 agonist inconclusive, p53 reactivator 15%, TRPV1 potentiator -7, ClpP mod 2%, hERG WT inh 19 and KCNH2 3.1 block 3.
Cc1ccc(NC(=O)Cn2c(=O)n(Cc3ccc4c(c3)OCO4)c(=O)c3ccccc32)c(C)c1 was read as ClpP mod -6%.
